Screening results: PubChem, several laboratories
MsrA act: bovine MsrA enzyme activators, primary screen, biochemical, absorbance, HTS | activation, % at 10.6 µM | hit rate 0.3% among 360,000 | Methionine sulfoxide reductase A (Bos taurus) | purified bovine MsrA, absorbance read-out; in the data active = activation above about 7.5%;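 also: 0% = vehicle and 100% = reference activator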
rCAG RNA binder: binders of r(CAG) RNA repeats, primary screen, biochemical, fluorescence; r(CAG) RNA repeat, TO-PRO-1 dye displacement fluorescence; hit rate 1.3% among 370,000; inhibition, % at 3 µM;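 active = inhibition above the plate cutoff, the mean of all test compounds on that plate plus 3 SD, cut at about 35% in these data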;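 also: 0% = DMSO alone and 100% = 100 µM mitoxantrone as full dye displacement; higher means more dye released from RNA so lower well fluorescence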
NadD inh: inhibitors of S. aureus NadD, primary screen, biochemical, colorimetric, uHTS; Nicotinate-nucleotide adenylyltransferase NadD (Staphylococcus aureus N315); purified NadD enzyme, colorimetric absorbance read-out; inhibition, % at 20 µM; hit rate 0.78% among 360,000; AID 602399, 2012; in the data active = inhibition above about 26%
MsrA inhibitor: bovine MsrA enzyme inhibitors, primary screen, biochemical, absorbance, HTS; Methionine sulfoxide reductase A (Bos taurus); purified bovine MsrA, absorbance read-out; inhibition, % at 15.5 µM; hit rate 0.75% among 360,000; AID 651718, 2012;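 also: 0% = vehicle wells with enzyme and 100% = reference inhibitor wells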
MsrA inh confirm: bovine MsrA inhibitors, retest, confirmation, biochemical, absorbance, HTS. shares compounds with MsrA inhibitor. purified bovine MsrA, absorbance read-out. inhibition, % at 15.5 µM. hit rate 41% among 2,300;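 also: coupled to thioredoxin reductase with NADPH and selenocystamine and DMSO as substrate; 0% = vehicle only and 100% = full effect of reference inhibitor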
* hit, by the source's call. Most compounds without a hit are left out; they make up all but 2.7% or so of the library. Rule as the data show it, unless noted: active = inhibition above about 4.5%; inactive = the rest.

CC(C)CN(C(=O)CSc1nnc(-c2cccs2)n1C1CC1)C1CCS(=O)(=O)C1 (stereo unspecified) was read as MsrA act -2, rCAG RNA binder 2, NadD inh -3 and MsrA inhibitor 0.
[S-]c1nnc(-c2ccc(Br)cc2)n1-c1ccccc1.[Zn+2] was read as MsrA act -2, rCAG RNA binder 1, NadD inh -2 and MsrA inhibitor -1.
CCOc1ncccc1C(=O)Nc1ccc2c(c1)OCO2 was read as MsrA act -3, rCAG RNA binder -2, NadD inh -5, MsrA inhibitor 5.0* and MsrA inh confirm 5.
`c1csc(C2CCCN2c2nc3nonc3nc2NC2CC2)n1` (stereo unspecified) gave MsrA act -5, rCAG RNA binder -1, NadD inh 2, MsrA inhibitor 5.7* and MsrA inh confirm 1.
`NC(=O)c1ccsc1NC(=O)CSc1n[nH]c(N)n1` gave MsrA act -1, rCAG RNA binder 5, NadD inh 2 and MsrA inhibitor -1.
For CCN(CC(=O)Nc1ccc(NC(C)=O)cc1)C(=O)c1cccc(N2C(=O)c3ccccc3C2=O)c1 the results were MsrA act -4, rCAG RNA binder -1, NadD inh 3 and MsrA inhibitor 1.
Screening O=[N+]([O-])c1ccc(O)c(P(=O)(c2ccccc2)c2ccccc2)c1 returned MsrA act -11, rCAG RNA binder 5, NadD inh -4 and MsrA inhibitor 2.
For COc1cc(C(=O)N/C(=C\c2cn(C)c3ccccc23)C(=O)NCCN2CCOCC2)cc(OC)c1OC the results were MsrA act -6, rCAG RNA binder 0, NadD inh 0, MsrA inhibitor 5.3* and MsrA inh confirm 4.
`Cn1c(NC(=O)/C=C\c2ccccc2)cc(=O)n(C)c1=O` gave MsrA act -4, rCAG RNA binder -2, NadD inh -4, MsrA inhibitor 5.3* and MsrA inh confirm 4.
For CC1(CC(=O)N/N=C/c2cc(Br)c(O)cc2O)OCCO1 the results were MsrA act -11, rCAG RNA binder -3, NadD inh 1, MsrA inhibitor 6.1* and MsrA inh confirm 5.3*.
Screening Cc1ccc(Nc2nc(-c3cccs3)cs2)nc1 returned MsrA act -1, rCAG RNA binder 7, NadD inh 7 and MsrA inhibitor 1.
`Cc1ccc(CS(=O)(=O)Cc2ccc(C(=O)NCCCN3CC(C)CC(C)C3)o2)cc1` (stereo unspecified) gave MsrA act -6, rCAG RNA binder -7, NadD inh -2 and MsrA inhibitor 2.
Screening COc1ccc(-c2cc3ccc(OCC(N)=O)cc3oc2=O)cc1OC returned MsrA act -8, rCAG RNA binder -1, NadD inh -6, MsrA inhibitor 5.6* and MsrA inh confirm 1.
`COc1ccc(CN2CCN(C3CCC3)CC2CCO)c(F)c1` (stereo unspecified) gave MsrA act -4, rCAG RNA binder -4, NadD inh -4 and MsrA inhibitor -1.
CC(C)c1ccc(NC(=O)Nc2nnc([C@H]3C[C@H](O)[C@@H](CO)O3)s2)cc1 was read as MsrA act -2, rCAG RNA binder 14, NadD inh -2 and MsrA inhibitor -1.
For Cc1cccc(Nc2nnc(SCC(=O)c3ccc(O)cc3O)s2)c1 the results were MsrA act -2, rCAG RNA binder 24, NadD inh -5 and MsrA inhibitor 2.
For Cc1ccc(Cn2cc(/C=N/Nc3ccc([N+](=O)[O-])cn3)c3ccccc32)cc1 the results were MsrA act -2, rCAG RNA binder 6, NadD inh 19 and MsrA inhibitor 1.
`Oc1ccc(C=NN=Cc2ccco2)c(O)c1` gave MsrA act -6, rCAG RNA binder 3, NadD inh -3, MsrA inhibitor 4.9* and MsrA inh confirm 5.4*.
For CCn1ccnc1CN1CCN(CCC(C)C)C(CCO)C1 (stereo unspecified) the results were MsrA act -2, rCAG RNA binder -5, NadD inh -1 and MsrA inhibitor -1.
For CCC(C(=O)OCC(=O)Nc1ccc2[nH]c(=O)[nH]c2c1)c1ccccc1 (stereo unspecified) the results were MsrA act -3, rCAG RNA binder -1, NadD inh 0 and MsrA inhibitor 0.
Screening O=Cc1cn(-c2ccccc2)nc1-c1ccc2c(c1)OCCO2 returned MsrA act -2, rCAG RNA binder -1, NadD inh -11, MsrA inhibitor 17* and MsrA inh confirm 12*.
`CCCN(C(=O)COC(=O)CSc1ccc([N+](=O)[O-])cc1)C1CCS(=O)(=O)C1` (stereo unspecified) gave MsrA act 4, rCAG RNA binder 1, NadD inh 17 and MsrA inhibitor 2.
Cn1cc(/C=C(\NC(=O)c2ccccc2)C(=O)N2CCOCC2)c2ccccc21 was read as MsrA act -5, rCAG RNA binder -3, NadD inh 2, MsrA inhibitor 5.7* and MsrA inh confirm 3.
Screening CCCCNS(=O)(=O)/C=C/c1cc(C)ccc1CNC(=O)OC(C)(C)C returned rCAG RNA binder -3.
For Cn1cnnc1SCc1ccc(C(=O)N/N=C/c2cccs2)cc1 the results were MsrA act -7, rCAG RNA binder -1, NadD inh -10, MsrA inhibitor 4.7* and MsrA inh confirm 1.
For O=C(O)c1cccc(Cn2c(Cl)c(/C=N/NC(=O)c3ccccc3)sc2=O)c1 the results were MsrA act -4, rCAG RNA binder 6, NadD inh -2, MsrA inhibitor 5.7* and MsrA inh confirm 5.1*.
CCOc1ccc(CCN2C(=S)N([C@@H](Cc3ccc(O)cc3)CN3CCC[C@@H]3CN3C(=S)NC[C@@H]3Cc3ccccc3)C[C@@H]2Cc2ccccc2)cc1 was read as MsrA act 2, rCAG RNA binder 12, NadD inh 27 and MsrA inhibitor 0.
Oc1[nH]c2ccccc2c1C1=NCCCC1 was read as MsrA act 2, rCAG RNA binder 5, NadD inh 3, MsrA inhibitor 4.9* and MsrA inh confirm 4.
For Cn1cc(/C=C(\NC(=O)c2ccccc2Cl)C(=O)NCCN2CCOCC2)c2ccccc21 the results were MsrA act -12, rCAG RNA binder 0, NadD inh -4, MsrA inhibitor 4.8* and MsrA inh confirm 4.
Screening COc1ccc(Cc2nnc(NS(=O)(=O)c3ccccc3)s2)cc1 returned MsrA act -11, rCAG RNA binder 24, NadD inh -1 and MsrA inhibitor 1.
For CC(=O)c1cccc(Oc2cc(NN3CCCCC3)c([N+](=O)[O-])cc2[N+](=O)[O-])c1 the results were MsrA act -4, rCAG RNA binder -1, NadD inh -12, MsrA inhibitor 18* and MsrA inh confirm 12*.
Cc1ccc(C)n1-n1c(C)nc2scc(-c3ccccc3)c2c1=O was read as MsrA act -4, rCAG RNA binder -3, NadD inh -1, MsrA inhibitor 27* and MsrA inh confirm 26*.
For CCCc1n[nH]c2c1/C(=N\OCC)CC(C)(C)C2 the results were MsrA act -1, rCAG RNA binder -7, NadD inh -2, MsrA inhibitor 4.8* and MsrA inh confirm 2.
